Targets with a hit are over-represented here; the source holds about 7,900 in all. About 0.6% of all pairs of compound and target were hits.

Sequence of UniProt Q7Z7A3 (Q7Z7A3 whole entry, looked up): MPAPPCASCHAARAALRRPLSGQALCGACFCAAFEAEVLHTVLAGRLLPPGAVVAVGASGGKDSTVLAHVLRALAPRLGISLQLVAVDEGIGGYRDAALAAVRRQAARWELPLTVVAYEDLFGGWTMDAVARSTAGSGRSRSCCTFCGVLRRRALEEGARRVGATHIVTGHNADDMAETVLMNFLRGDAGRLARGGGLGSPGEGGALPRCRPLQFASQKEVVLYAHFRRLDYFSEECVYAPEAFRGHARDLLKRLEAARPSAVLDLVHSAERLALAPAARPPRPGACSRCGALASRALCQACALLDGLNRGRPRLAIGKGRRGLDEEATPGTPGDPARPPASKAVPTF
Sequence of UniProt Q7L014 (Q7L014 whole entry, looked up): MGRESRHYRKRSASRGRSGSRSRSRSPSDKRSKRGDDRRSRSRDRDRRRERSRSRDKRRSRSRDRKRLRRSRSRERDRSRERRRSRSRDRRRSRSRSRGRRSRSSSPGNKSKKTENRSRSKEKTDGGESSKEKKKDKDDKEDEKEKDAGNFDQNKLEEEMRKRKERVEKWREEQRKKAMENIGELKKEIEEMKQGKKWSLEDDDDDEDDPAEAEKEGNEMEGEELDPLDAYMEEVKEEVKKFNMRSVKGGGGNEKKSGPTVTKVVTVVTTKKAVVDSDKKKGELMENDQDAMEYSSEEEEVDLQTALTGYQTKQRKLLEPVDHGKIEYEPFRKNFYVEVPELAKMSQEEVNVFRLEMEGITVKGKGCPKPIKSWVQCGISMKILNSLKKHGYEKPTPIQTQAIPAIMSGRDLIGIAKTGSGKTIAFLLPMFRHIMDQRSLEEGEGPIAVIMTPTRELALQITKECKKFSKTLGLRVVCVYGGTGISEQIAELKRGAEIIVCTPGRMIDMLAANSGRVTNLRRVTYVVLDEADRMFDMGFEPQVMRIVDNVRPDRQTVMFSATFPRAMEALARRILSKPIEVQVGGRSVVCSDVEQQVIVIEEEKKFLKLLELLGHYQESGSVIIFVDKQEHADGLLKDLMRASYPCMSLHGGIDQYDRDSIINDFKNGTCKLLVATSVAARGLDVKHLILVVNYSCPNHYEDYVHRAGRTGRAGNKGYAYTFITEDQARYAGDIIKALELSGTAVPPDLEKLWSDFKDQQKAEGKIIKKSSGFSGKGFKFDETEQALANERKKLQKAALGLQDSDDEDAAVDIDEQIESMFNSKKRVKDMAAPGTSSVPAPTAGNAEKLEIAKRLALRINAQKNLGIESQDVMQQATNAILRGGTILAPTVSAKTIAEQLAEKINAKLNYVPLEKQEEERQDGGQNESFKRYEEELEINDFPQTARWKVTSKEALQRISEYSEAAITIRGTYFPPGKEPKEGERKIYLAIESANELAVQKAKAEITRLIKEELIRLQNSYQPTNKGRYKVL
Sequence of UniProt Q5W0V3 (Q5W0V3 whole entry, looked up): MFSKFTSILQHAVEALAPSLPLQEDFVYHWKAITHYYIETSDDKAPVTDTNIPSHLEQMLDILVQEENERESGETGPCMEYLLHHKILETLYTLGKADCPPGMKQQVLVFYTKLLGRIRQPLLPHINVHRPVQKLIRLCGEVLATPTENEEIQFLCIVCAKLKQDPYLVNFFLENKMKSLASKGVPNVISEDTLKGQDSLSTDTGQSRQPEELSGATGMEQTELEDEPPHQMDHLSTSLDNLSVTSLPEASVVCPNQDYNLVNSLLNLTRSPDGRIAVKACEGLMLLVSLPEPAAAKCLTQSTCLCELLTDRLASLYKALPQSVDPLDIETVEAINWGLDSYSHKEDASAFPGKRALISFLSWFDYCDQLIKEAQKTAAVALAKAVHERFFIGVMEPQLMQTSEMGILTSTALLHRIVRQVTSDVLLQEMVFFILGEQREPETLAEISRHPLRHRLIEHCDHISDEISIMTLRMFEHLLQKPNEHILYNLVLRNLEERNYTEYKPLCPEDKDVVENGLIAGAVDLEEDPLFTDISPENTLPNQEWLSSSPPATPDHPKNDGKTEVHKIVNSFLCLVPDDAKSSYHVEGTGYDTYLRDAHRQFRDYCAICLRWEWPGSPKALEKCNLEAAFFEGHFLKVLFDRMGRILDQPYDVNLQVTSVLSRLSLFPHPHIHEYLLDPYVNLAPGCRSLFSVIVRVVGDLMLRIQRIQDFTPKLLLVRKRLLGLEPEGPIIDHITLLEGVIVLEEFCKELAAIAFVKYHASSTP
Sequence of UniProt Q96CS3 (Q96CS3 whole entry, looked up): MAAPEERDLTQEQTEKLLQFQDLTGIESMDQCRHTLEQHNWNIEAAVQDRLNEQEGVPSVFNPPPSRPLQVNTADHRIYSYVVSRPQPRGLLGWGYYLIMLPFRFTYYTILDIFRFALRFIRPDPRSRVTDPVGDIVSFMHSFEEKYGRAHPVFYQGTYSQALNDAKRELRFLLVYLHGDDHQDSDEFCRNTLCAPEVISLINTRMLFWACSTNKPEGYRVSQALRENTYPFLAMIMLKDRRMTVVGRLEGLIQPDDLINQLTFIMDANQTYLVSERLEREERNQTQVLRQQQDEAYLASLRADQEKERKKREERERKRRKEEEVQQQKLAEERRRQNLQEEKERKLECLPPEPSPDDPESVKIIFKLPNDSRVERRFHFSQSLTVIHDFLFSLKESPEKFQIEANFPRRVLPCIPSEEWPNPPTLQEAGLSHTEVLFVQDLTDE
Sequence of UniProt Q8NDI1 (Q8NDI1 whole entry, looked up): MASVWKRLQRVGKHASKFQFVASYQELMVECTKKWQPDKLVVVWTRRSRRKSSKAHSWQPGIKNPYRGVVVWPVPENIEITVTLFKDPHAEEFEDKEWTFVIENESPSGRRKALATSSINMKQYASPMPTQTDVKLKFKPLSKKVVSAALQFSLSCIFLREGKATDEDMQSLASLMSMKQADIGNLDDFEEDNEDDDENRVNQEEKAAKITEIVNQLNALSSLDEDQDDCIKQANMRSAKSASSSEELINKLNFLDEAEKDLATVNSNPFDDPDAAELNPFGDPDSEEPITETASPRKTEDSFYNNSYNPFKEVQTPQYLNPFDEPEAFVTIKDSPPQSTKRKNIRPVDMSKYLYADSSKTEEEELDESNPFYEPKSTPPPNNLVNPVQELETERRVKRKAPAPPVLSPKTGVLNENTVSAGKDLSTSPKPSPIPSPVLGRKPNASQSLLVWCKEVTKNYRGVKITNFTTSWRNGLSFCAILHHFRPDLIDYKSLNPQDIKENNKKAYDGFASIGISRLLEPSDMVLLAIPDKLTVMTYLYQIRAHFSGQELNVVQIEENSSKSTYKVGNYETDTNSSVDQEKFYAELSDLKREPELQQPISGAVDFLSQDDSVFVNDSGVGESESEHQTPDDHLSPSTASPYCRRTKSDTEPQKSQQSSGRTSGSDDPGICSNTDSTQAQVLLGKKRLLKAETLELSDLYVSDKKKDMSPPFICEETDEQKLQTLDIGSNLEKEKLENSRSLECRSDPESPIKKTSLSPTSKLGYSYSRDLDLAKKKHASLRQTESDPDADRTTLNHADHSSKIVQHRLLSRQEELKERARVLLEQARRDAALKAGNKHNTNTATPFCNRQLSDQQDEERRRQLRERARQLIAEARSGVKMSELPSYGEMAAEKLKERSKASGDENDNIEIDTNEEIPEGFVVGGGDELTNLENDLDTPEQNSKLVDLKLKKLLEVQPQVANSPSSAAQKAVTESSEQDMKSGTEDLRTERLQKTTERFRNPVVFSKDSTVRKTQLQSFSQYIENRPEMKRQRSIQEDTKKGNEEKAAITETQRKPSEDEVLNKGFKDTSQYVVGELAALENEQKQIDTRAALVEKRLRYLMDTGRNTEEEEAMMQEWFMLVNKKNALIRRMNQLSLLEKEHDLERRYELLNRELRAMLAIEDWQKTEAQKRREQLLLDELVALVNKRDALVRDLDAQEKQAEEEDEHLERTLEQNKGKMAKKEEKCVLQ
Sequence of UniProt Q0VG06 (Q0VG06 whole entry, looked up): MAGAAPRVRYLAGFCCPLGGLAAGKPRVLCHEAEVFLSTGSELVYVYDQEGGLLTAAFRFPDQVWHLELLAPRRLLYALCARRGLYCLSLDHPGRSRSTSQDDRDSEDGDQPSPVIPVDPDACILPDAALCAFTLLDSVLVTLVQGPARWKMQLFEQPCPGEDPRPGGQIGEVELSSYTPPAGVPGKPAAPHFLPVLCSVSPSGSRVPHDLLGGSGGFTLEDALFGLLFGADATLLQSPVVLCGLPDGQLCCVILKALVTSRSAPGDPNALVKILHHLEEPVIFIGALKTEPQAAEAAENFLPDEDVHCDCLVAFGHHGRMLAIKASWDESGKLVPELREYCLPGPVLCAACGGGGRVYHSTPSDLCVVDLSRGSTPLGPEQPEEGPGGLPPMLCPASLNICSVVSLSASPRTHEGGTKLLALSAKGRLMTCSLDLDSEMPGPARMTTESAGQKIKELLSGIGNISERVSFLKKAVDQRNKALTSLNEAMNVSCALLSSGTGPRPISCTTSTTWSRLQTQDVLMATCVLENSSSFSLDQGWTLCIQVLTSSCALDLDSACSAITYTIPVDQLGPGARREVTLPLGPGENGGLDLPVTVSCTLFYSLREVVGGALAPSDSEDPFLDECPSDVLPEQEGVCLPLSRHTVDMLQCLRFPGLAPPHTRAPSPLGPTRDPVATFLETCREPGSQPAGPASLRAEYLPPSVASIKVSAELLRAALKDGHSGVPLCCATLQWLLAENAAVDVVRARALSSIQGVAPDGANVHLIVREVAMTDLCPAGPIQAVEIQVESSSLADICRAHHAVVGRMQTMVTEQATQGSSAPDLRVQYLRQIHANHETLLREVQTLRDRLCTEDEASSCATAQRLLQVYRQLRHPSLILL
Sequence of UniProt P09668 (P09668 whole entry, looked up): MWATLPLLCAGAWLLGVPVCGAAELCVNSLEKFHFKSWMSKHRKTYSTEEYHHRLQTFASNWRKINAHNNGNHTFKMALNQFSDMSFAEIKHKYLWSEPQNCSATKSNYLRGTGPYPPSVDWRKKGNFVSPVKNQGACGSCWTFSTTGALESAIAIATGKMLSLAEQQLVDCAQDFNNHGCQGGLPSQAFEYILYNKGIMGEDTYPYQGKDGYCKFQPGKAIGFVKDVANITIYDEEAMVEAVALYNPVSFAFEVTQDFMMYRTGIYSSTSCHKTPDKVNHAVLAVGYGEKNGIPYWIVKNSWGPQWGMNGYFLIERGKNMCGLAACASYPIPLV

Compound in the test: c1cn2cc(-c3ccc4cn[nH]c4c3)nc(Nc3ccc(N4CCOCC4)cc3)c2n1 [entospletinib]
As to the kind of experiment: log2 fold change, soluble protein after heating vs DMSO (PISA); higher = thermal stabilisation; K562 cells, 10 uM, 30 min; active = over 0.2 and 3.5 SD of the protein, either way, in both replicates (recomputed). The method, boiled down:
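Soluble protein was defined as the supernatant after 21,000xg for 90 min. It came from K562 cells at 2×10^6 cells/mL given 10 μM compound for 30 min, heated in aliquots for 3 min across 48°C-58°C, pooled, and extracted in PBS with 0.5% NP-40 at 4°C, and was quantified by TMTpro 16plex LC-MS/MS with equalised channel sums. Thermal stability against control samples, from duplicates, is reported as log2 fold change.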
Take DDX4 (UniProt Q9NQI0): the log2 fold change was 0.276 (inactive).
Take EPHX2 (UniProt P34913): the log2 fold change is 0.05 (inactive).
For ERCC2 (UniProt P18074), the log2 fold change is 0.154 (inactive).
As to DOCK8 (UniProt Q8NF50), the log2 fold change is -0.044 (inactive).
For the target EXOC7 (UniProt Q9UPT5), the log2 fold change is -0.106 (inactive).
For CWF19L2 (UniProt Q2TBE0), the log2 fold change is -0.162 (inactive).
Next, FAM122A (UniProt Q96E09): -0.012 (inactive); ELF1 (UniProt P32519): -0.082 (inactive); DYRK1A isoform 2 (UniProt Q13627): 0.003 (inactive).
In the case of EFL1 (UniProt Q7Z2Z2), the log2 fold change was -0.06 (inactive).
In the case of EHBP1 (UniProt Q8NDI1), the log2 fold change was -0.082 (inactive).
Consider DPP8 (UniProt Q6V1X1), for which the log2 fold change is -0.377 (active).
Next, DENND10 (UniProt Q8TCE6): -0.006 (inactive); EEF1D isoform 2 (UniProt P29692): 0.031 (inactive); CUX1 isoform 3 (UniProt P39880): 0.016 (inactive).
Next, FAAP100 (UniProt Q0VG06): 0.003 (inactive); DHX36 (UniProt Q9H2U1): 0.016 (inactive); DDX46 (UniProt Q7L014): -0.043 (inactive).
As to CTSS (UniProt P25774), the log2 fold change was 0.07 (inactive).
Regarding EXOC5 (UniProt O00471), the log2 fold change was 0.002 (inactive).
Next, DDX39A (UniProt O00148): 0.022 (inactive); DNAJB1 (UniProt P25685): -0.085 (inactive).
As for FAF2 (UniProt Q96CS3), the log2 fold change is -0.015 (inactive).
Next, EXOC2 (UniProt Q96KP1): -0.005 (inactive); CTSH (UniProt P09668): -0.021 (inactive); DSN1 (UniProt Q9H410): -0.044 (inactive).
As for FAM241A (UniProt Q8N8J7), the log2 fold change was -0.008 (inactive).
On to DCUN1D1 (UniProt Q96GG9), for which the log2 fold change is -0.023 (inactive).
As for EIF4G1 isoform 8 (UniProt Q04637), the log2 fold change was 0.024 (inactive).
Consider DNAJB12 (UniProt Q9NXW2), for which the log2 fold change was 0.01 (inactive).
Take EIF4E2 (UniProt O60573): the log2 fold change was -0.107 (inactive).
Take CTU1 (UniProt Q7Z7A3): the log2 fold change is 0.006 (inactive).
Regarding EIF4E isoform 2 (UniProt P06730), the log2 fold change is 0.062 (inactive).
In the case of ERCC6 (UniProt Q03468), the log2 fold change is 0.045 (inactive).
Next, FAM160B1 (UniProt Q5W0V3): 0.008 (inactive).
